Screens from PubChem BioAssay.
TrxR1 substrate = qHTS Assay for Substrates of Mammalian Selenoprotein Thioredoxin Reductase 1 (TrxR1): qHTS; purified TrxR1 substrate turnover, NADPH consumption readout; Potency, µM (series often up to 114 µM), inactives show top-dose activity change, negative = substrate turnover; hit rate 0.01% among 390,000; AID 588456, 2011; further: potency means the concentration at half of the fitted maximal effect; on the % scale 0 is the no-effect control and ±100 the full control effect; nearly all actives have a fitted effect of over 50% in size
Target sequence (O89049 whole entry, looked up): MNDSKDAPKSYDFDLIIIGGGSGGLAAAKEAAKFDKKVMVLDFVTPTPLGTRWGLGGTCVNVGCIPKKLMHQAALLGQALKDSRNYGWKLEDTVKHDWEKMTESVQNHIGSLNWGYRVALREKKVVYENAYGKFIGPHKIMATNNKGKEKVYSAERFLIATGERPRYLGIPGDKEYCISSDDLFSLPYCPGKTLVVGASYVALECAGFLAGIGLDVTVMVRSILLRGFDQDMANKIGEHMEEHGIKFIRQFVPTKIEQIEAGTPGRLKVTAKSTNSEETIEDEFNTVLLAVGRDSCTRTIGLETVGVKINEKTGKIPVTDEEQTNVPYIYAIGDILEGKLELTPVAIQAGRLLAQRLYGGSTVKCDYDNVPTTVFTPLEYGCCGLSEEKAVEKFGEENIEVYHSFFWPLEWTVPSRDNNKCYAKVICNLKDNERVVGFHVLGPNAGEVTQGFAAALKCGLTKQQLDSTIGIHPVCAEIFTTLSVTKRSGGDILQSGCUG
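Rat TrxR1, dispensed at 90 nM, was prereduced with 400 uM NADPH (final) for 5 min at ~22 deg C, then incubated with compound 15 min before 400 uM selenite. A first-read NADPH fluorescence drop versus no-compound background flagged substrates.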
VDR inh = Inhibitors of the vitamin D receptor (VDR): qHTS. Vitamin D3 receptor (Homo sapiens), P11473. VDR-SRC2-3 peptide fluorescence polarization, 2 h. Potency, µM, inactives show max response, negative = inhibition, usual class: inhibitors. hit rate 0.93% among 400,000; further: potency means the concentration at half of the fitted maximal effect; on the % scale 0 is the no-effect control and ±100 the full control effect
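VDR–SRC2-3 interaction, FP format. Cmpds 23 nl via pintool, brief spin, 2 h ambient incubation.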
KAT2A inh = qHTS Assay for Inhibitors of GCN5L2. Histone acetyltransferase KAT2A (Homo sapiens), Q92830. GCN5L2 HAT assay, ThioGlo1 CoA-SH fluorescence. Potency, µM (highest dose often 58.9 µM), for the others: top-dose activity change, negative = inhibition, usual class: inhibitors. hit rate 0.21% among 390,000; further: potency means the concentration at half of the fitted maximal effect; on the % scale 0 is the no-effect control and ±100 the full control effect
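Free CoA generated was detected with ThioGlo1 (50uM) fluorescence at Ex340nm/Em540nm, read immediately and after 20 min at room temperature. Enzyme, 20 nM in HEPES pH 7.5 buffer, saw compounds 15 min before adding 75uM H3(1-25) peptide and 70uM acetyl-CoA.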
TrxR1 inh-1 = qHTS Assay for Inhibitors of Mammalian Selenoprotein Thioredoxin Reductase 1 (TrxR1): qHTS. hit rate 1% among 390,000. Thioredoxin reductase 1, cytoplasmic (Rattus norvegicus), O89049. AID 588453, 2011. Potency, µM (doses to about 114 µM), for the others: at the top dose activity change, negative = inhibition, most hits filed as inhibitors. recombinant rTrxR1, NADPH fluorescence consumption, selenite substrate; further: potency means the concentration at half of the fitted maximal effect; on the % scale 0 is the no-effect control and ±100 the full control effect; nearly all actives have a fitted effect of over 65% in size
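Rat TrxR1 (90 nM in the dispensed reagent) was pre-reduced with 400 uM NADPH for 5 min at room temperature, then incubated with compound for 15 min. After 400 uM selenite was added, NADPH fluorescence (Ex 340/Em 450 nm) was followed for 8 min.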
TRb SRC2 Alpha = Protein Interaction Secondary Assay for Inhibitors of the Interaction of Thyroid Hormone Receptor and Steroid Receptor Coregulator 2, Alpha Screen | shares compounds with TrxR1 inh-1 | AlphaScreen TRb LBD-SRC2 peptide binding, luminescence | Potency, µM | hit rate 50% among 30 | AID 2444, 2010; calls by dose curve
HepG2 viability = Cell Viability Secondary Assay for Inhibitors of the Interaction of Thyroid Hormone Receptor and Steroid Receptor Coregulator 2; shares compounds with TrxR1 inh-1; HepG2 viability, ATP luminescence (CellTiter-Glo), 72 h; Potency, µM; hit rate 50% among 40; AID 2447, 2010; calls by dose curve
AR-SRC2 inh = Androgen Receptor Selectivity Assay for Inhibitors of the Interaction of Thyroid Hormone Receptor and Steroid Receptor Coregulator 2; shares compounds with TrxR1 inh-1; AR-LBD Tx-SRC2-3 fluorescence polarization, 3 h; calls only; 25 tested, under 10 active; AID 2448, 2010; call rule not given here
PPARg-DRIP2 inh = PPAR gamma Selectivity Assay For Inhibitors of the Interaction of Thyroid Hormone Receptor and Steroid Receptor Coregulator 2 | shares compounds with TrxR1 inh-1 | AID 2449, 2010 | PPARg LBD / Texas Red DRIP-2 peptide, fluorescence polarization, 3 h | 25 tested, under 10 active | Potency, µM; calls by dose curve
VDR SRC2 FP = Vitamin D Receptor Selectivity Assay for Inhibitors of the Interaction of Thyroid Hormone Receptor and Steroid Receptor Coregulator 2 | AID 2455, 2010 | Potency, µM | shares compounds with TrxR1 inh-1 | VDR LBD/SRC2-3 peptide, fluorescence polarization, 3 h | 25 tested, under 10 active; calls by dose curve
TRb SRC2 FluoFP = Secondary Confirmation Assay for Inhibitors of the Interaction of Thyroid Hormone Receptor and Steroid Receptor Coregulator 2, Fluorescein Fluoroprobe. TRb LBD / fluorescein-SRC2 peptide, fluorescence polarization. shares compounds with TrxR1 inh-1. Potency, µM. 20 tested, under 10 active; call rule not given here
GR inh = qHTS Assay for Inhibitors of Mammalian Selenoprotein Thioredoxin Reductase 1 (TrxR1): Counterassay in Glutathione Reductase (GR). shares compounds with TrxR1 inh-1. purified GR, DTNB reduction absorbance 405 nm kinetic. activity change, negative = inhibition, % at 57.1 µM. 55 tested, under 10 active. AID 652020, 2013
TrxR1 inh-2 = qHTS Assay for Inhibitors of Mammalian Selenoprotein Thioredoxin Reductase 1 (TrxR1): Hit Validation in Primary Screen; shares compounds with TrxR1 inh-1; recombinant TrxR1, NADPH fluorescence consumption, selenite substrate; Potency, µM, actives largely listed as inhibitors; hit rate 50% among 55; AID 652023, 2013
TrxR1 insulin = qHTS Assay for Inhibitors of Mammalian Selenoprotein Thioredoxin Reductase 1 (TrxR1): Insulin MOA Assay | AID 652037, 2013 | shares compounds with TrxR1 inh-1 | TrxR1 Trx-coupled insulin reduction, NADPH absorbance 340 nm | Potency, µM | hit rate 20% among 55;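 active means compounds with a measured potency under 100 micromolar; inconclusive means filed, but no rule given; inactive means potency at or above that, or unmeasurable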
TrxR1 inh-3 = qHTS Assay for Inhibitors of Mammalian Selenoprotein Thioredoxin Reductase 1 (TrxR1): DTNB Assay | Potency, µM | purified TrxR1, DTNB reduction, A412 | AID 652256, 2013 | shares compounds with TrxR1 inh-1 | hit rate 90% among 55;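 active means a half-inhibiting concentration could be measured and was below 100 µM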
* marks the source's active call; other numbers are inactive results; [ ] = dose if it differs, or a comment. A selection: hits, their analogues and other compounds. The true share with any hit is near 1.8%. Unless noted, the call rests on the fitted dose curve; in most records, active means well fitted curve in the direction sought with a large enough effect; inconclusive means small, poorly fitted or top-dose-only effect, or another doubt; inactive means no such curve, though single readings can be large; an effect the other way counts as inactive or inconclusive.

Results for CCC(C)(C)n1nnnc1C(c1ccc(O)cc1)N1CCc2ccccc2C1 (configuration not stated) ?
TrxR1 substrate: 7%[57.1 µM]; VDR inh: inconclusive; KAT2A inh: 3%; TrxR1 inh-1: 16µM*; GR inh: -21; TrxR1 inh-2: 7.5*; TrxR1 insulin: inactive; TrxR1 inh-3: 0.24µM*

Results for COc1ccccc1-c1nn2c(-c3ccccc3Cl)nnc2s1 ?
KAT2A inh: -8%

How did O=c1c2ccccc2sn1-c1ccc(S(=O)(=O)N2CCCCC2)cc1 do in these assays?
TrxR1 substrate: 6%; VDR inh: -6%; TrxR1 inh-1: 26%

What do the screens show for `CCCCC(=O)Nc1cc(-c2cn3cccnc3n2)ccc1C`?
TrxR1 substrate: 22%[57.1 µM]; VDR inh: -4%; KAT2A inh: -5%; TrxR1 inh-1: -3%[57.1 µM]

What do the screens show for `O=C(COC(=O)c1ccc(C(F)(F)F)cc1)NC(=O)C1CCCCC1`?
TrxR1 substrate: -3%; VDR inh: -7%; TrxR1 inh-1: 22%; TRb SRC2 Alpha: inactive; HepG2 viability: inactive; TRb SRC2 FluoFP: inactive

What do the screens show for `Cc1ccc(NC(=O)CCN2C(=O)c3ccccc3Sc3ncccc32)cc1`?
TrxR1 substrate: -10%; VDR inh: 4%; KAT2A inh: -4%; TrxR1 inh-1: 11µM*; GR inh: 0; TrxR1 inh-2: 9.5*; TrxR1 insulin: inactive; TrxR1 inh-3: inactive

How did COC(=O)c1ccc(NCc2cc(O)ccc2O)cc1O do in these assays?
TrxR1 substrate: -13%; VDR inh: -16%; TrxR1 inh-1: inconclusive

Results for CC(C)(C)n1ncc2c(=O)n(Cc3ccc(Cl)c(F)c3)cnc21 ?
TrxR1 substrate: 5%; TrxR1 inh-1: 11%

What do the screens show for `CS(=O)(=O)c1ccc(C(=O)OCC(=O)N2CCC(Cc3ccccc3)CC2)cc1[N+](=O)[O-]`?
HepG2 viability: 9µM*

Results for Cc1nnc(NC(=O)CSc2nnc(-c3ccco3)n2C(C)C)s1 ?
TrxR1 substrate: 2%[57.1 µM]; VDR inh: inconclusive; KAT2A inh: -5%; TrxR1 inh-1: -9%

How did CS(=O)(=O)c1ccc(C(=O)OCC(=O)N2CCOCC2)cc1[N+](=O)[O-] do in these assays?
HepG2 viability: inactive

Results for CC1CCCCN1C(=O)COC(=O)c1ccc(S(C)(=O)=O)c([N+](=O)[O-])c1 (configuration not stated) ?
TrxR1 substrate: -1%; VDR inh: inconclusive; TrxR1 inh-1: 10µM*; TRb SRC2 Alpha: 19µM*; HepG2 viability: 22µM*; AR-SRC2 inh: inactive; PPARg-DRIP2 inh: inactive; VDR SRC2 FP: inactive; TRb SRC2 FluoFP: 9.1µM*

What do the screens show for `Cc1cc(C(=O)OCC(=O)NC(=O)C2CCCCC2)ccc1[N+](=O)[O-]`?
TrxR1 substrate: -2%; VDR inh: -11%; TrxR1 inh-1: 3%; TRb SRC2 Alpha: inactive; HepG2 viability: inconclusive; TRb SRC2 FluoFP: inactive

How did CS(=O)(=O)N1CCC2(CCCN(Cc3ccc(C#N)cc3)C2)CC1 do in these assays?
VDR inh: 3%; KAT2A inh: 0%

Results for CS(=O)(=O)c1ccc(C(=O)OCC(=O)N2Cc3ccccc3C2)cc1[N+](=O)[O-] ?
HepG2 viability: 20µM*
